Data as given in the supplement of paper PMC10849652.
About 7,900 targets were measured; listed, in parts, are those with a hit and a random draw of the rest. About 0.6% of all pairs of compound and target were hits. A number with no mark means an inactive call.

Legend:
Experiment in all cases: log2 fold change, soluble protein after heating vs DMSO (PISA); higher = thermal stabilisation; K562 cells, 10 uM, 30 min; active = over 0.2 and 3.5 SD of the protein, either way, in both replicates (recomputed)
[1] = compound: CC1=C(C=C(C=C1)NC(=O)C2=CC(=CC=C2)C(C)(C)C#N)NC3=CC4=C(C=C3)N=CN(C4=O)C
In short: (§1)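 K562 cells at 2×10^6 cells/mL were exposed to 10 μM compound for 30 min, then aliquots were heated for 3 min across 48°C-58°C, pooled, and extracted in PBS containing 0.5% NP-40 at 4°C. The supernatant after 21,000xg for 90 min was taken as soluble protein and measured by TMTpro 16plex LC-MS/MS with channel sums equalised. Thermal stability is reported relative to control samples, with values from duplicates. Fold changes are given on a log2 scale.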

[2] = compound: CC1=C(C=C(C=C1)NC(=O)C2=CC(=CC=C2)N(C)C)NC(=O)C3=CC=C(C=C3)O
In short: as §1

[3] = compound: CC1=CC=C(C=C1)SC2=C3C=C(SC3=CN=C2)C(=O)N
In short: as §1

[4] = compound: CC1=NC(=CC=C1)C2=C(N=C(N2)C(C)(C)C)C3=CC4=NC=CN=C4C=C3
In short: as §1

Nexturastat A = compound: CCCCN(Cc1ccc(C(=O)NO)cc1)C(=O)Nc1ccccc1 [Nexturastat A]
In short: as §1

vemurafenib = compound: CCCS(=O)(=O)Nc1ccc(F)c(C(=O)c2c[nH]c3ncc(-c4ccc(Cl)cc4)cc23)c1F [vemurafenib]
In short: as §1

[5] = compound: CCCS(=O)(=O)Nc1ccc(F)c(C(=O)c2c[nH]c3ncc(Cl)cc23)c1F
In short: as §1

[6] = compound: CCCc1cc(C)[nH]c(=O)c1CNC(=O)c1cc(-c2ccnc(N3CCN(C)CC3)c2)cc2c1cnn2C(C)C
In short: as §1

givinostat = compound: CCN(CC)Cc1ccc2cc(COC(=O)Nc3ccc(C(=O)NO)cc3)ccc2c1 [givinostat]
In short: as §1

barasertib = compound: CCN(CCCOc1ccc2c(Nc3cc(CC(=O)Nc4cccc(F)c4)[nH]n3)ncnc2c1)CCOP(=O)(O)O [barasertib]
In short: as §1

UniProt O15198, sequence (O15198 whole entry, looked up): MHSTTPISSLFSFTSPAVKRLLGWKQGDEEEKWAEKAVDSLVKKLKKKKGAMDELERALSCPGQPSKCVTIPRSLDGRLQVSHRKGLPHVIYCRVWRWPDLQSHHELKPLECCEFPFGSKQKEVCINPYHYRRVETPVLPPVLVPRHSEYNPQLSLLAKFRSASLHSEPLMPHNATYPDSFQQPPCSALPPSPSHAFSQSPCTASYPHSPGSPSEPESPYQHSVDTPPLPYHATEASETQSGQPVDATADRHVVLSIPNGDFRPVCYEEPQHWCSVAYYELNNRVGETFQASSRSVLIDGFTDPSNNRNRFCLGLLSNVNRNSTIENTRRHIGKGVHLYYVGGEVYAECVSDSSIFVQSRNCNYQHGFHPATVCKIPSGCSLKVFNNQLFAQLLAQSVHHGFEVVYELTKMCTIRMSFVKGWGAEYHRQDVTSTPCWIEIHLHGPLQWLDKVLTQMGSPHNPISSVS
UniProt Q8TCT7, sequence (Q8TCT7 whole entry, looked up): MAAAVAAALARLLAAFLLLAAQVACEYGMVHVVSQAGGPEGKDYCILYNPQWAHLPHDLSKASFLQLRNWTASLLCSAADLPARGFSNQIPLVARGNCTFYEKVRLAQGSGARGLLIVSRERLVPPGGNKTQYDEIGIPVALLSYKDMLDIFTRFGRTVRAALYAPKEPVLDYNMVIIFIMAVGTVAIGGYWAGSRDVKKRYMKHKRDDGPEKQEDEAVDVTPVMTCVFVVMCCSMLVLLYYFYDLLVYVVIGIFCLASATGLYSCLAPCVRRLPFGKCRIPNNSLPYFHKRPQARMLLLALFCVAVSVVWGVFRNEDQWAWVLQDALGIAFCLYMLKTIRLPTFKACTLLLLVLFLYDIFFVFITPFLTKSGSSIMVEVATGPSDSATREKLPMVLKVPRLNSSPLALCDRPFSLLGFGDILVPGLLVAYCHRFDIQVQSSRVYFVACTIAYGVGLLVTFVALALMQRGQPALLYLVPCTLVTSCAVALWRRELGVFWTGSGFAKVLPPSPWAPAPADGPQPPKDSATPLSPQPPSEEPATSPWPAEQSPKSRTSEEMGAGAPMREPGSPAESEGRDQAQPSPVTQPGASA
UniProt P12235, sequence (P12235 whole entry, looked up): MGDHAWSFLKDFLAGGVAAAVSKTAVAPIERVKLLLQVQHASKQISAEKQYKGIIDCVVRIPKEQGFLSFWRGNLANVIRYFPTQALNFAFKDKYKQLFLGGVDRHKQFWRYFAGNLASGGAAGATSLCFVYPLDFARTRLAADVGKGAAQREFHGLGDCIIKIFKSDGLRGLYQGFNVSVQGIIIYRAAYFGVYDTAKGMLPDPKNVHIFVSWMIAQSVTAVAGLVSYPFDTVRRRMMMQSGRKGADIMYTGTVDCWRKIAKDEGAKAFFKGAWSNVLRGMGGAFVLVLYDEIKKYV
UniProt Q13586, sequence (Q13586 whole entry, looked up): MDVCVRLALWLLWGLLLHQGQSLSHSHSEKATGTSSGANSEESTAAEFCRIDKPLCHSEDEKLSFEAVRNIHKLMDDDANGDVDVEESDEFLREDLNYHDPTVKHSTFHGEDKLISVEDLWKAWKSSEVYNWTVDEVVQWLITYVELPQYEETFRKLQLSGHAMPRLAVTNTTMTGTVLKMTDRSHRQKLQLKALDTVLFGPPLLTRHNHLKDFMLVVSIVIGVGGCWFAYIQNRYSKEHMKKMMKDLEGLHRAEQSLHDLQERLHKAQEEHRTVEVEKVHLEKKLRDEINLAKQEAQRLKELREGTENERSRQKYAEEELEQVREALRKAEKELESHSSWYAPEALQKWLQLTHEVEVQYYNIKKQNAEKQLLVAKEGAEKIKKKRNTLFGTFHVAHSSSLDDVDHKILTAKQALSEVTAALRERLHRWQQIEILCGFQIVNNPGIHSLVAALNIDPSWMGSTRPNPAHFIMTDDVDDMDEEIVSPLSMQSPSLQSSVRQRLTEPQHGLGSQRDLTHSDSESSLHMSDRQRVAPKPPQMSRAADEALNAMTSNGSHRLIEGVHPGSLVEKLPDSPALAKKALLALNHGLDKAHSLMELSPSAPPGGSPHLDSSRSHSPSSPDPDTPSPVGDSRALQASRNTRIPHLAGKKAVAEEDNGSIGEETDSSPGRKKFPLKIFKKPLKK
UniProt O15400, sequence (O15400 whole entry, looked up): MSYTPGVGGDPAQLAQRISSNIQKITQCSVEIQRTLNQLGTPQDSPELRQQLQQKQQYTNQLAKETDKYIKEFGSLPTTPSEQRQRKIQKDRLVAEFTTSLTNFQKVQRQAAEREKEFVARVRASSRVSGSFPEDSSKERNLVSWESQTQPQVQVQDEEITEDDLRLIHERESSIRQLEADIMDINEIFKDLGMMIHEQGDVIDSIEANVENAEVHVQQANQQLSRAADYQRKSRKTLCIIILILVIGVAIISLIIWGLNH
UniProt Q96QD8, sequence (Q96QD8 whole entry, looked up): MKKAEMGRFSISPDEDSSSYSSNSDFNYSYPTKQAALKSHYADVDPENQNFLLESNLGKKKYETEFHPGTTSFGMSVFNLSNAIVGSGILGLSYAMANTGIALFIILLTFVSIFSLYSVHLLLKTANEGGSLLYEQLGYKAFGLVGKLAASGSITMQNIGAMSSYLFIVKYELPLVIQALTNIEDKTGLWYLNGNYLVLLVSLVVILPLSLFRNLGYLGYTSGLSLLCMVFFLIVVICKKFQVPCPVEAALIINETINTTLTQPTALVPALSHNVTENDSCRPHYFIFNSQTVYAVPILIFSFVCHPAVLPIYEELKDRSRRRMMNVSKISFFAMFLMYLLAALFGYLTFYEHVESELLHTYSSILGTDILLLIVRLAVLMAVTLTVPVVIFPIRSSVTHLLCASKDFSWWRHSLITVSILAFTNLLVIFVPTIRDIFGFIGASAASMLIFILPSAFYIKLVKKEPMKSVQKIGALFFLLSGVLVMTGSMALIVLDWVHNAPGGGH
UniProt Q13428, sequence (Q13428 whole entry, looked up): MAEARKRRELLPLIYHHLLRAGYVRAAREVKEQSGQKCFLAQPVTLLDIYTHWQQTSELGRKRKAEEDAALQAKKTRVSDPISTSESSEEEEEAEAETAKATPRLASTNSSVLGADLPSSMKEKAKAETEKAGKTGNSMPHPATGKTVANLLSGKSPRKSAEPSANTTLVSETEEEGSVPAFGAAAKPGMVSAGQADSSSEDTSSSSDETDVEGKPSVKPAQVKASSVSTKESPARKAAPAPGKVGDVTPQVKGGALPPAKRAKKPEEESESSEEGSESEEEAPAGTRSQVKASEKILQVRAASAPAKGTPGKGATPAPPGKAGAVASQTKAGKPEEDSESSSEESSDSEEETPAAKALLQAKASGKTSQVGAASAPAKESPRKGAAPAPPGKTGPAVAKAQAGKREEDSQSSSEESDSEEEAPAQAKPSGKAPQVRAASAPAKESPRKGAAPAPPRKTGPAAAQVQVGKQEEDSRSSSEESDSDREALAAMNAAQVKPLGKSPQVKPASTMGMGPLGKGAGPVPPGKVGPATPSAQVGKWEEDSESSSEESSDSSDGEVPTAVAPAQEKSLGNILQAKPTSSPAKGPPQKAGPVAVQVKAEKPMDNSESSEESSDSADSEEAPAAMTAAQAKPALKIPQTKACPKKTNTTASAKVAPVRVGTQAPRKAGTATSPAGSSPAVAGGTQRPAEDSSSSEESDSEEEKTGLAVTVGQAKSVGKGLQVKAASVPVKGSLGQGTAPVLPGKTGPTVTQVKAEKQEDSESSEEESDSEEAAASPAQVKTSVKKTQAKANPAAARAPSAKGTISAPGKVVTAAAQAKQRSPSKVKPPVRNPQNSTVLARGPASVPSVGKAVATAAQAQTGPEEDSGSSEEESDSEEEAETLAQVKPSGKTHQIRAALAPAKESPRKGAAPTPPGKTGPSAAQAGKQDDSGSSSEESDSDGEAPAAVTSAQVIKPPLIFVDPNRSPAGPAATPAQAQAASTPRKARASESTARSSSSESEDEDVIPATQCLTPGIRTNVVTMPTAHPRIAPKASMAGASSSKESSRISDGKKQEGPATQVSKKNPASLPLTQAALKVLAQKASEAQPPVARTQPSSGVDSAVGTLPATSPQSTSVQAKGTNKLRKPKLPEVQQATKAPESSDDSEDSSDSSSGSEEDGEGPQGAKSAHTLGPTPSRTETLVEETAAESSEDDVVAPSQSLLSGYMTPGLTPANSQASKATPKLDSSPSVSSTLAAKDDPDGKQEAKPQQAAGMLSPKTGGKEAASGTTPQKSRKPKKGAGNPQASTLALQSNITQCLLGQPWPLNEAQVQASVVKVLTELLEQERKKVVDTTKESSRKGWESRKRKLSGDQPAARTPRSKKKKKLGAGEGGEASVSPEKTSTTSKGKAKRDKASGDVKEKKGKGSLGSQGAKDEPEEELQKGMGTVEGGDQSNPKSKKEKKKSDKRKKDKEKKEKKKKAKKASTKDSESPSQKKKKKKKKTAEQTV
UniProt Q9Y6I9, sequence (Q9Y6I9 whole entry, looked up): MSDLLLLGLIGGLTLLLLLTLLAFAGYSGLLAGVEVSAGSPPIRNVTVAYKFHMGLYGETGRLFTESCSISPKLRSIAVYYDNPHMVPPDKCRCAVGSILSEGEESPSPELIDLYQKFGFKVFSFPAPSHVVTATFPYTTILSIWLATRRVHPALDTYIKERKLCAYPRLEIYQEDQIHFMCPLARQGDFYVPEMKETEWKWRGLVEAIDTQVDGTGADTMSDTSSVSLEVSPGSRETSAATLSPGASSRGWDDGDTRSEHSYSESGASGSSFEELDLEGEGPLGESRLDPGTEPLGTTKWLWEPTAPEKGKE
UniProt Q9BVV7, sequence (Q9BVV7 whole entry, looked up): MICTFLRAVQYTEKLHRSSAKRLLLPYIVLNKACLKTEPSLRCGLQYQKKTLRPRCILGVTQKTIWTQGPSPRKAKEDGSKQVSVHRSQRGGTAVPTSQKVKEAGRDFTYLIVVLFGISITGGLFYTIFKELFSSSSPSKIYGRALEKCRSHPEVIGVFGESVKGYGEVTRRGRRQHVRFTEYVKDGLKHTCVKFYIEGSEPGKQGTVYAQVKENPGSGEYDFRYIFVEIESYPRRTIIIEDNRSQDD

Target | log2 fold change [1] | log2 fold change [2] | log2 fold change [3] | log2 fold change [4] | log2 fold change (Nexturastat A) | log2 fold change (vemurafenib) | log2 fold change [5] | log2 fold change [6] | log2 fold change (givinostat) | log2 fold change (barasertib)
SLC38A2 (UniProt Q96QD8) | 0.118 | 0.026 | 0.067 | 0.062 | -0.133 | 0.032 | 0.096 | -0.107 | -0.014 | -0.039
SRSF11 (UniProt Q05519) | -0.029 | -0.058 | 0.009 | 0.032 | -0.022 | 0.007 | 0.087 | 0.053 | 0.059 | 0.023
SNUPN (UniProt O95149) | -0.078 | 0.052 | 0.013 | 0.026 | -0.037 | -0.024 | -0.065 | 0.013 | -0.017 | 0.024
TIMM21 (UniProt Q9BVV7) | 0.014 | 0.008 | 0.035 | 0.058 | -0.121 | 0.032 | 0.067 | -0.005 | 0.005 | 0.034
TEX264 (UniProt Q9Y6I9) | 0.053 | -0.016 | -0.008 | 0.013 | 0.023 | -0.002 | -0.049 | 0.014 | 0.317 | 0.032
TJP2 isoform 7 (UniProt Q9UDY2) | -0.017 | -0.006 | 0.007 | -0.014 | 0.048 | 0.09 | 0.101 | -0.194 | 0.071 | 0.102
SRP72 (UniProt O76094) | 0.024 | -0.01 | 0.034 | -0.009 | 0.171 | 0.037 | 0.09 | 0.046 | 0.143 | 0.078
STARD3 (UniProt Q14849) | 0.103 | 0.075 | -0.027 | 0.036 | -0.048 | 0.052 | -0.059 | 0 | 0.011 | 0.016
SMAD2 (UniProt Q15796) | 0.036 | -0.034 | 0.01 | 0.052 | -0.382 | -0.016 | 0.04 | -0.027 | 0.047 | 0.047
TCOF1 isoform 4 (UniProt Q13428) | -0.03 | 0.015 | -0.028 | -0.019 | -0.001 | -0.029 | -0.012 | -0.004 | 0.056 | 0.006
TJP1 (UniProt Q07157) | 0.03 | -0.039 | 0.011 | -0.012 | -0.005 | 0.041 | 0.065 | -0.021 | 0.102 | 0.033
SYF2 (UniProt O95926) | 0.03 | 0.049 | -0.063 | -0.133 | -0.015 | -0.071 | -0.134 | -0.008 | 0.031 | -0.083
STIM1 (UniProt Q13586) | 0.014 | 0.003 | 0.028 | 0.045 | -0.066 | -0.006 | 0.034 | -0.015 | 0.009 | 0.008
SMCHD1 (UniProt A6NHR9) | -0.067 | 0 | 0.089 | -0.039 | 0.126 | 0.057 | 0.141 | 0.155 | 0.101 | -0.168
SLC25A4 (UniProt P12235) | 0.041 | 0.029 | 0.073 | 0.017 | -0.228 (active) | -0.028 | -0.02 | -0.032 | -0.049 | -0.009
TFR2 (UniProt Q9UP52) | 0.012 | -0.018 | -0.012 | -0.036 | -0.031 | -0.018 | -0.003 | -0.029 | -0.083 | 0.01
STAT5B (UniProt P51692) | -0.165 | -0.102 | 0.222 | 0.111 | 0.014 | 0.046 | 0.08 | 0.101 | 0.145 | 0.113
TAOK3 (UniProt Q9H2K8) | 0.028 | -0.031 | 0.078 | 0.059 | -0.054 | 0.092 | 0.115 | 0 | -0.019 | 0.027
SQSTM1 (UniProt Q13501) | 0.04 | -0.065 | -0.054 | -0.012 | 0.102 | 0.064 | 0.047 | 0.103 | -0.027 | 0.032
SMAD9 (UniProt O15198) | -0.012 | 0.029 | 0.005 | 0.028 | 0.04 | 0.122 | 0.104 | -0.032 | 0.108 | 0.054
SNX1 (UniProt Q13596) | -0.014 | -0.001 | -0.001 | 0.042 | -0.025 | 0.002 | 0.083 | -0.014 | 0.054 | 0.037
SPPL2B (UniProt Q8TCT7) | -0.097 | 0.004 | 0.089 | 0.041 | 0.029 | -0.05 | -0.018 | 0.021 | 0.048 | 0
TCERG1 (UniProt O14776) | 0.061 | -0.147 | 0.08 | 0.077 | -0.144 | 0.118 | 0.135 | -0.006 | 0.146 | 0.107
STX7 (UniProt O15400) | -0.003 | 0.025 | -0.002 | 0.055 | -0.023 | -0.036 | 0 | 0 | -0.002 | -0.02
SUN1 isoform 9 (UniProt O94901) | -0.164 | 0.047 | 0.029 | 0.04 | 0.11 | -0.21 | -0.005 | 0.037 | 0.078 | –
SUPT5H (UniProt O00267) | 0.004 | -0.054 | 0.006 | 0.013 | -0.067 | 0.008 | 0.068 | -0.028 | 0.035 | 0.04
TAX1BP1 (UniProt Q86VP1) | 0.031 | -0.005 | -0.014 | -0.026 | -0.014 | -0.003 | 0.011 | -0.055 | -0.033 | -0.061
